Assay results from PubChem BioAssay (NCATS).
Where “and” joins values, the source holds several entries; their conditions need not be identical. Equal values may be shown once. Records with an inconclusive call do not appear. Calls of active or inactive are those of the source. Calls come from the whole dose curve; as a rule, active = well fitted inhibition curve with a large enough effect; inconclusive = small, poorly fitted or top-dose-only effect; inactive = flat fitted curve, though single readings scatter.
% is set by controls: 0 for no effect and ±100 for the full control effect.

The molecules below were run on KB-3-1 (assay: Cytotoxic Profiling of Annotated Libraries Using Quantitative High-Throughput Screening (AID 1296008; note: nearly all actives have a fitted effect of over 60% in size)). Conditions: Five cell lines viability, CellTiter-Glo ATP luminescence, 48-72 h; max response: active compounds read low.
In short: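 Cytotoxicity was measured as CellTiter-Glo ATP luminescence, read after 10 min at room temperature. Compound treatment of the cells lasted 48 or 72 hr at 37 degrees Celsius in a qHTS format.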
With `COCC1=C(C(=O)OC(C)OC(=O)OC(C)C)N2C(=O)[C@@H](NC(=O)/C(=N\OC)c3csc(N)n3)[C@H]2SC1` (some centres undefined) the max response was -19.8% (inactive) and -4.94% (inactive). With `CC1(C)S[C@@H]2[C@H](NC(=O)C(C(=O)Oc3ccc4c(c3)CCC4)c3ccccc3)C(=O)N2[C@H]1C(=O)O` (some centres undefined) the max response was 21.3% (inactive). In the case of `Cc1cc(-n2c(=O)[nH]c(=O)n(C)c2=O)ccc1Oc1ccc(S(=O)(=O)C(F)(F)F)cc1`, the max response is reported as 28.3% (inactive). For `C1CNCCN1`, the max response was -7.97% (inactive). `Cc1[nH]cnc1C[C@H]1CCc2c(C)c3ccccc3n2C1=O` was tested, and the max response was -19% (inactive). For `Cn1nnnc1SCC1=C(C(=O)O)N2C(=O)[C@@H](NC(=O)[C@H](OC=O)c3ccccc3)[C@H]2SC1`, the max response was -7.31% (inactive). For `CNC[C@@H]1CC[C@@H](N)[C@@H](O[C@H]2[C@H](O)[C@@H](O[C@H]3OC[C@](C)(O)[C@H](NC)[C@H]3O)[C@H](N)C[C@@H]2N)O1`, the max response was -26.6% (inactive). `NCCCC(=O)O` was tested, and the max response was 2.75% (inactive). `CC#CCC(C)[C@H](O)/C=C/[C@@H]1[C@H]2C/C(=C/CCCC(=O)O)C[C@H]2C[C@H]1O` (some centres undefined) was tested, and the max response was -19% (inactive). For `COc1cc(C[C@@H]2NCCc3cc(O)c(O)cc32)cc(OC)c1OC`, the max response was -8.11% (inactive). In the case of `CC(CC(c1ccccc1)c1ccccc1)NC(C)(C)C` (centres undefined), the max response is reported as -0.893% (inactive). For `NNc1nnc(Cc2ccncc2)c2ccccc12`, the max response was -26.3% (inactive). For `CN(C)Cc1ccccc1`, the max response was -10.5% (inactive). `Cc1cccc(C)c1N(CCCc1cccnc1)C(=O)C(C)N` (centres undefined) was tested, and the max response was -6.26% (inactive).
